Molecules are shown by their SMILES. Compounds without any hit were thinned out: in the full panel of roughly 83,000, 20% have a hit.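 Activity criterion: percent growth below 10, measured after cells in 96-well plates were exposed to a single compound concentration for 48 hours.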 Unmarked numbers belong to inactive results. Calls of active or inactive are those of the source.

In the experiment the test system is M14 melanoma. The experiment is described as follows: NCI-60 one-dose screen, 48 h (100 = growth as untreated, 0 = no growth, -100 = all killed). The conditions noted are these: 10 µM.
With `O=S(=O)(NCCCNc1nccc(-c2c(-c3ccc(F)cc3)nc3sccn23)n1)c1ccc2ccccc2c1`, the growth is 47.7%.
Turning to `O=C(Nc1cccc(-n2cc(-c3ccncc3)c(-c3ccc(O)c(Cl)c3)n2)c1)c1ccc(Cl)c(Cl)c1`, the growth is 29.2%.
For `Cc1ccc(C)c(C(O)(c2cc(C)ccc2C)C2(O)CCCCC2)c1` the value was 98.6%.
With `O=C(/C=C/c1cc2ccccc2[nH]c1=O)c1ccc2c(c1)OCO2` the figure was 87.3%; with `O=C(Nc1cccc(-n2cc(-c3ccncc3)c(-c3ccc(O)c(Cl)c3)n2)c1)Nc1ccc(Cl)c(Cl)c1`, -50.3% (active); with `O=C(Nc1ccc(OS(=O)(=O)c2ccccc2)cc1)C12CC3CC(CC(C3)C1)C2`, 47.2%.
For `COc1ccc(-c2nn(-c3cccc(NC(=O)Nc4ccc(Cl)c(C(F)(F)F)c4)c3)cc2-c2ccncc2)cc1Cl` the value was 6.17% (active); for `COc1ccc(-c2nn(-c3cccc(NC(=O)c4ccc(Cl)c(Cl)c4)c3)cc2-c2ccncc2)cc1Cl`, 75.6%.
Consider `CCOC(=O)CCC(NC(=O)c1ccc(N)cc1)C(=O)OCC` (configuration not stated), for which the growth is 91.3%.
For `O=C(Nc1ccccc1)Nc1cccc(-n2cc(-c3ccncc3)c(-c3ccc(O)c(Cl)c3)n2)c1` the value was 31.8%; for `O=S(=O)(NCCNc1nccc(-c2c(-c3ccc(F)cc3)nc3sccn23)n1)c1ccc2ccccc2c1`, 82.9%; for `O=C(Nc1cccc(-n2cc(-c3ccncc3)c(-c3ccc(O)c(Cl)c3)n2)c1)c1cc(C(F)(F)F)cc(C(F)(F)F)c1`, 59.6%.

(Values after PubChem BioAssay (NCI).)
